# Assay outcomes from PubChem BioAssay.
# In the library only some 15% were active in any assay of this set; here they are far more common.
# Sm TGR block = blocks Schistosoma mansoni thioredoxin glutathione reductase. purified TGR, DTNB reduction, TNB absorbance 405 nm. Potency, µM (titrated, usually from 114 µM), inactives show at the highest dose activity change, negative = inhibition, actives largely listed as inhibitors. 360,000 compounds, 3% hits. AID 485364. Q962Y6; further: potency means the concentration at half of the fitted maximal effect; on the % scale 0 is the no-effect control and ±100 the full control effect; nearly all actives have a fitted effect of over 60% in size
#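 TGR 20 nM + NADPH 100 uM (dispensed conc.), cpd preinc 15 min RT; start with NADPH (500 uM addition) then DTNB (15 mM addition). Kinetic TNB absorbance, 405 nm filter. Four-parameter Hill fit across titration.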
# HCMV antiviral = inhibitors of human cytomegalovirus | HFF cells, HCMV-luciferase reporter, 72 h; hits give low values | activity change, negative = inhibition, % at 57.5 µM | 410,000 compounds, 4.5% hits; in the data active means activity change below about -60%; inconclusive means no clear call, values can overlap the other calls; inactive means above about -39%; further: on the % scale 0 is the no-effect control and ±100 the full control effect
#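 Compounds were evaluated in HFFs infected with an HCMV luciferase reporter virus (MOI 1 PFU/cell). Luciferase in lysates collected 72 h post infection served as the replication measure.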
# Pf growth 48h = P. falciparum growth inhibition at 48 hours (one generation); P. falciparum luciferase growth in erythrocytes, 48 h; AID 504832; Potency, µM (titrated, usually from 28.7 µM), without a hit: at the top dose activity change, negative = inhibition, usual class: inhibitors; 310,000 compounds, 5.9% hits; further: potency means the concentration at half of the fitted maximal effect; on the % scale 0 is the no-effect control and ±100 the full control effect
#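 Cell-based growth assay: transgenic P. falciparum expressing firefly luciferase, cultured in red cells within RPMI 1640 containing 0.5% w/v Albumax, 24 mM bicarbonate and gentamycin. A drop in luciferase activity indicates inhibition.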
# HCV inh = HCV inhibition | Huh7.5.1 HCVcc-Cre infection, luciferase reporter, 44 h | AID 651820 | 340,000 compounds, 3.4% hits | Potency, µM (series often up to 41.8 µM), inactives show at the highest dose activity change, negative = inhibition, actives largely listed as inhibitors; further: potency means the concentration at half of the fitted maximal effect; on the % scale 0 is the no-effect control and ±100 the full control effect
#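 Antiviral activity was scored by luciferase reporter output from cells infected with HCVcc-Cre (~0.5 moi) in presence of compound, 44 h infection period, cells seeded 1,000/well 4 h prior.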
# SARS PLpro yeast = blocks SARS-CoV papain-like protease in a yeast assay. S. cerevisiae expressing SARS-CoV PLpro, growth rescue. Potency, µM (top dose mostly 32.9 µM), for inactives: at the top dose activity, positive = growth rescue, usual class: activators. 330,000 compounds, 0.19% hits. AID 485353; calls by dose curve; further: potency means the concentration at half of the fitted maximal effect; 0% is about no effect; nearly all actives have a fitted effect of over 55% in size
# Pf growth 96h = P. falciparum growth inhibition at 96 hour, primary screen for plastid delayed-death inhibitors. Potency, µM (top dose mostly 28.7 µM), inactives show at the top dose activity change, negative = inhibition, usual class: inhibitors. 320,000 compounds, 6.9% hits. P. falciparum luciferase reporter growth, 96 h; further: potency means the concentration at half of the fitted maximal effect; on the % scale 0 is the no-effect control and ±100 the full control effect
#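 Luminescence readout: decreased luciferase signal marks inhibited growth of reporter-expressing P. falciparum in infected red cells (2% hematocrit, 0.05% parasitemia final), exposed to compound two generations (96 h, 37 C, 5% CO2).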
# * marks the source's active call; other numbers are inactive results; u = inconclusive; x = not tested or not shown; [ ] = dose if it differs, or a comment. Unless noted, the call rests on the fitted dose curve; in most records, active means well fitted curve in the direction sought with a large enough effect; inconclusive means small, poorly fitted or top-dose-only effect, or another doubt; inactive means no such curve, though single readings can be large; an effect the other way counts as inactive or inconclusive.
SMILES,Sm TGR block,HCMV antiviral,Pf growth 48h,HCV inh,SARS PLpro yeast,Pf growth 96h
C/C(=N\NC(=O)c1cc(O)ccc1O)c1cccc(NC(=O)c2ccc(Cl)cc2)c1,39.8µM*,19.1,u,u,-2.3%,u
CCCCCCCOC(=O)C[N+](C)(C)CCOC1CC2CCC1(C)C2(C)C (stereo not drawn),-2.9%,-73.1*,1.85µM*,u,-63.5%,13.1µM*
Cc1onc(-c2c(F)cccc2Cl)c1C(=O)NCc1ccccc1,5.3%,-3.9,-12.2%,14.0%,1.7%,u
Cc1ccccc1Nc1c(-c2ccccn2)nc2ccccn12,3.3%,-97.8*,2.62µM*,u,-25.4%,-17.4%
CCOC(=O)C(Sc1ncnc2c1sc1nc(N3CCOCC3)c3c(c12)CCCC3)c1ccccc1 (stereo not drawn),-7.8%,x,1.65µM*,x,3.4%,u
Cc1[nH]n2c(=O)cc(-c3ccccc3Cl)nc2c1-c1ccccc1,-1.5%,-93.6*,x,x,x,x
CC[C@]12c3[nH]c4cc(-c5ccco5)ccc4c3CCN1C(=O)[C@@H](CC(=O)NC/C=C(\C)CCC=C(C)C)C[C@@H]2C(=O)N1CCN(C(=O)c2ccco2)CC1,x,x,x,12.6µM*,17.0%,x
Cc1cc2nnc(SCC(=O)Nc3cccc(S(=O)(=O)N4CCOCC4)c3)n2c2ccccc12,-10.9%,u,u,-25.4%,1.5%,u
CC1CCN(c2ccccc2NC(=O)c2ccc([N+](=O)[O-])o2)CC1,-5.5%,-9.7,u,-26.3%,-3.4%,32.4%
CCc1nc2ccccc2n1CCc1ccccc1,-3.5%,u,u,2.8%,16.2%,53.5%
Cc1cc(S(=O)(=O)N2CCN=C2c2ccccc2)c(Cl)cc1Cl,2.0%,-11.0,-11.9%,-8.6%,0.9%,u
COc1ccc(N2CCN(C(=S)Nc3ccccc3)CC2)cc1,-0.3%,-14.6,3.6%,-10.5%,-7.1%,u
O=C(Nc1cc(=O)c2ccccc2o1)N1CCOCC1,0.5%,9.3,u,3.1%,0.2%,6.9%
CN(C(=O)c1ccc(Br)o1)C1(C)CCS(=O)(=O)C1 (stereo not drawn),-2.4%,19.2,35.3%,9.5%,-4.2%,u
Cc1cccc(NC(=O)Nc2ccc(C#N)cc2)n1,-0.5%,-84.1*,-7.4%,3.8%,1.6%,u
Cc1nc2cc(F)ccc2n1C1CCN(C(=O)c2c(F)cccc2F)CC1,0.7%,-17.1,1.47µM*,u,-1.1%,-10.5%
CC(C)Oc1cccc(C(=O)NC(=S)Nc2ccc(N3CCN(C)CC3)cc2)c1,44.7µM*,-16.3,13.1µM*,u,-0.7%,11.7µM*
Cc1ccc(-c2nn3c(C)nnc3c3ccccc23)cc1S(=O)(=O)NCc1ccccc1,3.9%,68.9,u,u,-6.2%,8.28µM*
Cc1ccc(NC(=S)/C(C#N)=C2/Nc3ccccc3S2)cc1,x,-78.9*,x,x,x,x
O=[N+]([O-])c1ccc(N=Nc2c(O)[nH]c3ccc(F)cc23)cc1,2.0%,-29.3,75.2%,-20.9%,-2.7%,32.8%
CCc1ccc(C(=O)c2cn(Cc3ccccc3)c3cc(OC)c(OC)cc3c2=O)cc1,-2.4%,-64.9*,x,x,x,x
COc1ccc(-c2[nH]ncc2CNCCCSC)cc1F,-11.6%,-21.0,-2.6%,9.4%,-0.7%,5.22µM*
Cc1cc(NC(=O)c2n[nH]c(=O)c3ccccc23)ccc1Br,19.7%,-16.0,24.7%,6.3%,-0.7%,u
CN(C)c1cc2c(cc1NC(=O)c1ccccc1Cl)n(C)c(=O)n2C,-21.6%,-18.6,u,u,17.6%,u
O=C1N=C(N2CCOCC2)S/C1=C/c1ccc(-c2ccc(F)cc2)o1,-27.2%,-4.1,u,u,-0.6%,u
SMILES,Sm TGR block,HCMV antiviral,Pf growth 48h,HCV inh,SARS PLpro yeast,Pf growth 96h
CCOC(=O)c1cnc2c(C)c(C)ccc2c1NCCN1CCOCC1,5.9%,-12.1,u,u,-3.4%,u
CCOc1ccc(OC(=O)c2sc3ncn(Cc4cccc(F)c4)c(=O)c3c2C)cc1,13.0%,-8.9,x,x,x,x
COC(=O)CS(=O)(=O)c1nnc([C@H](Cc2ccccc2)NC(=O)OC(C)(C)C)o1,1.41µM*,79.2,-16.9%,u,-21.4%,-13.3%[5.75 µM]
Cc1cccc(OCCCn2c(=O)oc3ccc(C)cc32)c1,23.4%,-80.3*,9.7%,3.3%,-0.8%,u
Cn1cc([N+](=O)[O-])c(C(=O)Nc2ccc(-c3nc4ccccc4[nH]3)cc2)n1,-7.4%,-72.9*,103.3%,-3.2%,7.9%,29.9%
O=C(Nc1cccc(C(F)(F)F)c1)N1CCC(CN2CCCCCC2)CC1,-25.9%,-11.4,x,x,x,x
CCCCN(C(=O)CC1CCCC1)c1c(N)n(Cc2ccccc2)c(=O)[nH]c1=O,x,14.9,x,x,x,x
CCc1ccc(NS(=O)(=O)c2c(C(=O)N3CCCCCC3)c(C)n(C)c2C)cc1,3.9%,u,13.5%,6.3%,3.8%,6.5%
O=C(CSc1nnc(Cc2cc(=O)[nH]c(=O)[nH]2)n1-c1ccc(F)cc1)N1CCCCC1,1.3%,16.8,x,-0.6%,-5.1%,7.38µM*
COC(=O)c1c(NC(=O)c2c(-c3ccccc3Cl)noc2C)sc2c1CCC2,-1.3%,-13.3,x,-3.3%,1.4%,2.08µM*
CC[N+](CC)(CC)CC(=O)Nc1ccc(SC(F)F)cc1,50.4%,11.0,-7.8%,6.9%,-2.5%,15.1%
O=C(Nc1ccc(F)cc1)c1cc(S(=O)(=O)N2CCOCC2)cs1,-10.0%,6.5,28.4%,-27.5%,0.4%,11.7µM*
COc1ccccc1C(CNC(=O)CCNS(=O)(=O)c1ccc(Br)cc1)N1CCCC1 (stereo not drawn),x,-29.0,x,u,x,x
C=CCN(CC=C)C(=O)c1cc2ccccc2c(=O)o1,19.9%,-63.2*,2.5%,10.7%,20.1%,-16.7%
O=C(NCC(c1cccnc1)N1CCc2ccccc2C1)C(=O)Nc1cccc(Cl)c1 (stereo not drawn),-2.2%,1.2,x,x,x,x
CCn1cc(C(=O)N[C@H](C(=O)NCCO)C(C)C)c(=O)c2cc3c(cc21)OCO3,11.0%,-1.5,-7.1%,17.3%,3.3%,-1.1%
COc1ccc(-n2nc3c(c2NC(=O)c2ccc4c(c2)OCO4)CS(=O)(=O)C3)cc1,u,0.0,u,10.1%,-0.8%,55.2%
